{
  "source": "the antibiotic and cytotoxicity screens of Wong et al. (2023)",
  "note": "Screen size: about 39,000 compounds; about 3,300 (8.5%) were called active. Only a selection was taken, and actives are over-represented in it overall.",
  "data": [
    {"test_system": "HepG2", "test": "cytotoxicity call (relative viability < 0.9)", "conditions": "10 µM", "values": [
      {"smiles": "Cn1nnc(NCc2ccccc2)n1", "cytotoxicity call": "inactive"},
      {"smiles": "C[C@@H]1CN([C@H](C)CO)C(=O)c2cccc(NS(C)(=O)=O)c2O[C@@H]1CN(C)C(=O)Nc1ccc2c(c1)OCO2", "cytotoxicity call": "inactive"},
      {"smiles": "Cc1noc(C)c1S(=O)(=O)Nc1ccc2c(c1)C(=O)N([C@H](C)CO)C[C@@H](C)[C@H](CN(C)Cc1ccc(-c3ccccc3)cc1)O2", "cytotoxicity call": "inactive"},
      {"smiles": "C[C@@H]1CCCCO[C@H](CN(C)Cc2ccc(Cl)c(Cl)c2)[C@H](C)CN([C@@H](C)CO)C(=O)c2cc(NC(=O)Nc3ccc(C(F)(F)F)cc3)ccc2O1", "cytotoxicity call": "active"},
      {"smiles": "CC(C)(C)OC(=O)C[C@H]1CC=CC[C@@H](CC(=O)N[C@@H](CO)Cc2ccccc2)C(=O)N[C@@H](C(C)(C)C)COC1=O", "cytotoxicity call": "inactive"},
      {"smiles": "COc1ccc(NC(=O)N(C)C[C@H]2OCCCC[C@H](C)Oc3ccc(NS(=O)(=O)c4cccs4)cc3C(=O)N([C@H](C)CO)C[C@@H]2C)cc1", "cytotoxicity call": "inactive"},
      {"smiles": "COc1ccc(CN(C)C[C@@H]2OCCCC[C@@H](C)Oc3ccc(NC(=O)C4CCCCC4)cc3C(=O)N([C@H](C)CO)C[C@@H]2C)cc1", "cytotoxicity call": "inactive"},
      {"smiles": "C[C@@H]1CN([C@H](C)CO)C(=O)Cc2cc(NS(=O)(=O)c3cccs3)ccc2O[C@H]1CN(C)Cc1ccc(Cl)c(Cl)c1", "cytotoxicity call": "inactive"},
      {"smiles": "CC(=O)N1CCO[C@H]2CCN(C(=O)c3ccn(C)n3)C[C@H]21", "cytotoxicity call": "inactive"},
      {"smiles": "Cc1cccc(N2C[C@@H](CN)OC2=O)c1", "cytotoxicity call": "inactive"},
      {"smiles": "COc1ccc(S(=O)(=O)Nc2cccc3c2O[C@H](CN(C)S(=O)(=O)c2ccccc2)[C@@H](C)CN([C@@H](C)CO)C3=O)cc1", "cytotoxicity call": "inactive"},
      {"smiles": "C[C@@H]1CN([C@H](C)CO)S(=O)(=O)c2ccc(C#CC3CC3)cc2O[C@H]1CN(C)Cc1ccc(F)cc1", "cytotoxicity call": "active"},
      {"smiles": "C[C@@H]1CN([C@H](C)CO)C(=O)Cc2cc(NC(=O)Nc3cccc4ccccc34)ccc2O[C@H]1CN(C)CC1CCCCC1", "cytotoxicity call": "inactive"},
      {"smiles": "CCCC(C(=O)OCCN(CC)CC)(c1ccccc1)c1ccccc1.Cl", "cytotoxicity call": "active"},
      {"smiles": "C[C@@H]1CN([C@@H](C)CO)C(=O)Cc2cc(NS(=O)(=O)c3ccccc3)ccc2O[C@H]1CN(C)Cc1ccc(-c2ccccc2)cc1", "cytotoxicity call": "inactive"},
      {"smiles": "CCOC(=O)N1CCN(C[C@@H](O)Cn2c(=O)c3c(ncn3C)n(C)c2=O)CC1", "cytotoxicity call": "inactive"},
      {"smiles": "COc1ccc(S(=O)(=O)Nc2ccc3c(c2)C(=O)N([C@H](C)CO)C[C@H](C)[C@@H](CN(C)Cc2ccc4c(c2)OCO4)OCCCC[C@@H](C)O3)cc1", "cytotoxicity call": "inactive"},
      {"smiles": "C[C@@H]1CN([C@H](C)CO)C(=O)c2cc(C#Cc3ccncc3)cnc2O[C@H]1CN(C)S(=O)(=O)c1ccccc1F", "cytotoxicity call": "inactive"},
      {"smiles": "CN(C)CC#Cc1ccc([C@H]2[C@@H](CO)N3CCCCN(C(=O)CN(C)C)C[C@@H]23)cc1", "cytotoxicity call": "inactive"},
      {"smiles": "C[C@@H]1CN([C@@H](C)CO)C(=O)c2cc(NC(=O)Cc3cn(C)c4ccccc34)ccc2O[C@H]1CN(C)S(=O)(=O)c1cn(C)cn1", "cytotoxicity call": "inactive"}
    ]}
  ]
}
